Reference: PubChem BioAssay (NCATS)
Results filed as inconclusive are left out. A call without a number means that no potency is given here. Values without a mark were called inactive. Activity calls are given as the source filed them. The call rests on the fitted dose curve; in most records, active means well fitted curve in the direction sought with a large enough effect; inconclusive means small, poorly fitted or top-dose-only effect, or another doubt; inactive means no such curve, though single readings can be large; an effect the other way counts as inactive or inconclusive.

Experiments:
[1] = tested on: Zika virus NS2B-NS3 protease (unlinked); assay: Optimization of GU AMC qHTS for Zika virus inhibitors: Unlinked NS2B-NS3 protease assay (AID 1347151); further: nearly all actives have a fitted effect of over 80% in size; further: potency means the concentration at half of the fitted maximal effect; on activity change, negative = inhibition: series mostly up to about 52 µM
Outline: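 Fluorescence read-out (340 nm ex / 450 nm em) of AMC peptide cleavage, taken immediately and after 15 min at room temperature (~20% conversion). Enzyme was the unlinked NS2B–NS3 complex at 25 nM in Tris pH 8.0 buffer.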

[2] = tested on: Zika virus NS2B-NS3 protease; assay: Primary screen GU AMC qHTS for Zika virus inhibitors (AID 1347154); further: nearly all actives have a fitted effect of over 70% in size
Outline: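 Unlinked Zika NS2B hydrophilic domain/NS3 protease domain noncovalent complex (25 nM final) in 10 mM Tris-HCl pH 8.0, 0.01% Tween 20, with AMC peptide substrate. Fluorescence (ex 340, em 450 nm) change over 15 min, room temperature; percent inhibition fitted to 4-parameter Hill equation.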

For CN1CCN(CC(=O)N2c3ccccc3C(=O)Nc3cccnc32)CC1, the Potency [1] was “inactive” and the outcome [2] was “inactive”.

With Cc1ccc(=O)n(-c2ccccc2)c1 the Potency [1] was 26.7 µM (active) and the outcome [2] was “inactive”.

In the case of O=C(O)CN(CCOCCOCCN(CC(=O)O)CC(=O)O)CC(=O)O, the Potency [1] is reported as “inactive” and the activity change, negative = inhibition [2] is reported as -0.967% [at 0.59 µM].

CCn1cc(C(=O)O)c(=O)c2cc3c(cc21)OCO3 was tested, and the Potency [1] was 23.8 µM (active) and the outcome [2] was “inactive”.

For CCNC(=O)N1CCN(CCCC(c2ccc(F)cc2)c2ccc(F)cc2)CC1, the Potency [1] was “inactive” and the outcome [2] was “inactive”.

Cc1cccc(C)c1NC(=O)C(C)N (configuration not stated) was tested, and the Potency [1] was “inactive” and the outcome [2] was “inactive”.

For NC(=Nc1ccccc1)Nc1ccccc1, the outcome [2] was “inactive”.

With C#CCN(C)CCCOc1ccc(Cl)cc1Cl the Potency [1] was “inactive” and the outcome [2] was “inactive”.

For CCCCOCCOCCOCc1cc2c(cc1CCC)OCO2, the outcome [2] was “inactive”.

C[N+](C)(C)CCCCCCCCCC[N+](C)(C)C was tested, and the Potency [1] was “inactive” and the outcome [2] was “inactive”.

With CCc1cccc(N(C)C(N)=Nc2cccc3ccccc23)c1 the Potency [1] was “inactive” and the outcome [2] was “inactive”.

In the case of COc1cc2c(cc1OC)-c1cc(=Nc3c(C)cc(C)cc3C)n(C)c(=O)n1CC2, the outcome [2] is reported as “inactive”.

For OCCN1CCN(CC/C=C2/c3ccccc3Sc3ccc(C(F)(F)F)cc32)CC1, the Potency [1] was “inactive” and the outcome [2] was “inactive”.

For CCN(CC)CCCN(c1ccccc1)C1Cc2ccccc2C1, the Potency [1] was “inactive” and the outcome [2] was “inactive”.

CN(C)C/C=C(/c1ccc(Br)cc1)c1cccnc1 was tested, and the Potency [1] was “inactive” and the outcome [2] was “inactive”.

With c1cnc(N2CCN(Cc3ccc4c(c3)OCO4)CC2)nc1 the Potency [1] was “inactive” and the outcome [2] was “inactive”.

Fc1ccc(C(c2ccc(F)cc2)N2CCN(C/C=C/c3ccccc3)CC2)cc1 was tested, and the Potency [1] was “inactive” and the outcome [2] was “inactive”.

In the case of C[N+](C)(C)CCOC(=O)CCC(=O)OCC[N+](C)(C)C, the Potency [1] is reported as “inactive” and the outcome [2] is reported as “inactive”.

CCc1c(C)[nH]c2c1C(=O)C(CN1CCOCC1)CC2 (configuration not stated) was tested, and the Potency [1] was “inactive” and the outcome [2] was “inactive”.

With CC1=C(C)C(=O)C(CCCCC#CCCCC#CCO)=C(C)C1=O the outcome [2] was “inactive”.

CCn1nc(C(=O)O)c(=O)c2cc3c(cc21)OCO3 was tested, and the outcome [2] was “inactive”.
